8 molecules from the supplement of paper PMC10105736 can be followed below.

What all share (assay): MAPPIT interaction score (arbitrary units); higher = stronger binary interaction signal, active = hit call of the paper
One test deals with CG3517. The following applies: MAPPIT configuration: N-N; pair source set: Finley_Y2H.
The next test addresses CG3457. The following applies: MAPPIT configuration: N-N; pair source set: Finley_Y2H.
A further test has as its target CG3557. Conditions: MAPPIT configuration: N-N; pair source set: Curagen_low_conf.
The target in another test is Mst84Db. The following applies: MAPPIT configuration: N-N; pair source set: Curagen_low_conf.
The target in the next test is CG34328. Conditions: MAPPIT configuration: N-C; pair source set: screen_3.
The target in a further test is CG33514. Conditions: MAPPIT configuration: N-N; pair source set: DPIM.
Another test has as its target cv. The following applies: MAPPIT configuration: N-N; pair source set: DPIM.
In the next test the target is dah. The following applies: MAPPIT configuration: N-N; pair source set: DPIM.
The next test addresses CG34168. The following applies: MAPPIT configuration: N-N; pair source set: Curagen_high_conf.
The next test deals with CG3356. Conditions: MAPPIT configuration: N-N; pair source set: Lit-BS-16.
Another test has as its target sinah. Conditions: MAPPIT configuration: N-N; pair source set: screen_1.
Another test addresses CG34149. The following applies: MAPPIT configuration: N-C; pair source set: RRS.

Values without a mark were called inactive.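 Rule for the calls: active = MAPPIT score above the 99th percentile of random reference set scores in the same batch; inactive = at or below it.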
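Note: HEK293T cells with Epo stimulation, STAT-responsive firefly luciferase reporter, fold induction versus unstimulated cells divided by the larger fold induction of two negative controls lacking either bait or prey.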

B1: MED4 (protein)
chain: MSFHLSTKERLLLLIDDIEMIAKELIEQAHQKISSTELVDLLDLLVAKDEEFRKMLELAEEQAKVEEAMDQLRAKVEVHDREIQKLQKSLKDAELILSTAIFQARQKLASINQANKRPVSSEELIKYAHRISSANAVSAPLTWCIGDLRRPYPTDIEMRNGLLGKSEQNINGGTVTHQNSGMPSEQQRTLSGSAGSGSGSGAGGEVPNAFQNQFNWNLGELHMTMGASGNTVALETRAQDDVEVMSTDSSSSSSSDSQ
In the case of B1, in the test with CG3517, the MAPPIT interaction score is 1.9.

B2: Cog6 (protein)
chain: MSSTQEKPEELDRIQKRVNKILEARLESDKDTLDALSGLSTFFTENTLQNRRNLRSQIEHRSVGINENFLKAFRQVKLSLDAVCEDLDTMATSVETMKSDLETSKALTKDLIKQTNTMQRERDRLEVHKQIAQAFLARFQLSGAEHQLLYGAAKDAPIVADFFRVLDRVQSIHADCRLLMQCGYQTAAIDIMEEMTLHQEGALERLYRWTQNHCRSLENNEIGPLIVEAMSRLQDRPVLFKYVIDEYAIARRAVLVRQFIEALTEGGPGGNPKPIELHAHDPKRYIGDMFAWLHQSIPTEKENLSLLFKKCDKQDISDQLQNALGYIADGVCHPLKVRVETILQAEKDTIVLFTISNLLRFYQQIMRQVVQGGSLEECLVELQKSSEQIYLGALAAQVRSVLQRPSGGSGLALEPPQRDLVPPPSVARLLNMLKEILSVATMVDGRQADITKIVSCVIDPLLQSVQESAAHLPTVDMGVYLLNCLHHMQSSLAVYEYMDERVERLQAQSDAQLDTLTSEQASSLVANLNLGPIYAILQSNQSKIETNLLKIFMSKMDAFLELPDVLLLPQVQLIMSSSHRAAVQKRSFNVIVAIYKQIYERVHDPANGFEQPEQLLHRTPEQVAHILTST
For B2, in the test with CG3457, the MAPPIT interaction score was 0.308.

B3: tos (protein)
chain: MGITGLIPFVGKASSQLHLKDIRGSTVAVDTYCWLHKGVFGCAEKLARGEDTDVYIQYCLKYVNMLLSYDIKPILVFDGQHLPAKALTEKRRRDSRKQSKERAAELLRLGRIEEARSHMRRCVDVTHDMALRLIRECRSRNVDCIVAPYEADAQMAWLNRADVAQYIITEDSDLTLFGAKNIIFKLDLNGSGLLVEAEKLHLAMGCTEEKYHFDKFRRMCILSGCDYLDSLPGIGLAKACKFILKTEQEDMRIALKKIPSYLNMRNLEVDDDYIENFMKAEATFRHMFIYNPLERRMQRLCALEDYETDERYCSNAGTLLEDSEQALHLALGNLNPFSMKRLDSWTPEKAWPTPKNVKRSKHKSIWQTNFQSENTHTPKKENPCALFFKKVDFVGKTLNEEIEANQRLEQAKQTEAELFNMYSFKAKRRRSPSREDSVDQERTPPPSPVHKSRHNPFAKERTGEEANQRSPVVCENASLLRLLSPKKASPLDGEAGVKKVDSLKRSIFAKEQVQIRSRFFATQDEQTRLQREHLRDTENDDMDEQKLSSHSGHKKLRLVCKDIPGKNPIRQRCSSQISDGETDTDTTASSLLESQDKGVPSPLESQEDLNNSQPQIPTEGNTNSTTIRIKSLDLLLENSPEPTQESDRNNNDAIILLSDDSCSSDQRASSTSSSSQQRQNFLPTSKRRVGLSKPSTAKKGTPKSRTNGKLGAVSQNQTKLSMFGFQTKPVLK
Regarding B3, the MAPPIT interaction score in the test with CG3557 is 0.0573; with Mst84Db, -0.0214.

B4: betaTub85D (protein)
chain: MREIVHIQAGQCGNQIGGKFWEVISDEHCIDATGTYYGDSDLQLERINVYYNEATGAKYVPRAILVDLEPGTMDSVRSGAFGQIFRPDNFVFGQSGAGNNWAKGHYTEGAELVDSVLDVVRKESEGCDCLQGFQLTHSLGGGTGSGMGTLLISKIREEYPDRIMNTFSVVPSPKVSDTVVEPYNATLSVHQLVENTDETYCIDNEALYDICFRTLKLTTPTYGDLNHLVSATMSGVTTCLRFPGQLNADLRKLAVNMVPFPRLHFFMPGFAPLTSRGSQQYRALTVPELTQQMFDAKNMMAACDPRHGRYLTVAAIFRGRMSMKEVDEQMLNIQNKNSSFFVEWIPNNCKTAVCDIPPRGLKMSATFIGNSTAIQELFKRVSEQFTAMFRRKAFLHWYTGEGMDEMEFTEAESNMNDLVSEYQQYQEATADEEGEFDEDEEGGGDE
Consider B4, for which the MAPPIT interaction score with CG34328 was 4.11 (active).

B5: RpS21 (protein)
chain: MENDAGENVDLYVPRKCSASNRIIHAKDHASVQLSIVDVDPETGRQTDGSKTYAICGEIRRMGESDDCIVRLAKKDGIITKNF
On to B5, for which the figures for the MAPPIT interaction score with CG33514, with cv and in the test with dah were 0.423, -0.17 and -0.359, respectively.

B6: Mob2 (protein)
chain: MNWAISNLTGGNRVSRAILVRYSSVPLADATNDGSSTAPQTPTASTPRPSSSHSSLSSTFAATFLHASSRHIPGRAVPRQNANGQNGGKGNASGAGGGAGGGGAGGASGGTGGTGAQAAGQLSLPLDVEETVTCFCRKARRKERDGDQNSTDTKLYLEESVLERKLPEADLKALVDLPAGLDYNEWLASHTLALFEHVNLVYGTISEFCTQSGCADMTGPGNRTYLWFDEKGKKTRVAAPQYIDYVMTFTQKTVSDESIFPTKYANEFPGSFESIARKILRLQFHVIAHLYAAHFREIALLGLHTHLNLTFAHLTALHRRFNLIDEKETDVLRDLEVALRLTDDTGGCQDATSTTSSVHDHSHSGDLQHQSLQQQQQHHNSSSNSTSSAEAFHVNSQSNNGSTSASASVSLIDGDAVAPPICTQPEAGAGCKPAGSSGLLGGILGDLTSGEFGDTTRYCTSAVPQAAAAAGAGVGGTAIGATDAAALNNGAGALHLNFSNNNNNNHNLNHHHHHHHHHGHHGHHHAAQQQQQHSGLIQCNAAGGGGNATGVATGGATAAASSTTTA
In the case of B6, the MAPPIT interaction score with CG34168 was 0.212.

B7: Ubc4 (protein)
chain: MANMAVSRIKREFKEVMRSEEIVQCSIKIELVNDSWTELRGEIAGPPDTPYEGGKFVLEIKVPETYPFNPPKVRFITRIWHPNISSVTGAICLDILKDNWAAAMTLRTVLLSLQALLAAAEPDDPQDAVVAYQFKDKYDLFLLTAKHWTNAYAGGPHTFPDCDSKIQRLRDMGIDEHEARAVLSKENWNLEKATEGLFS
B7: the MAPPIT interaction score in the test with CG3356 was 0.159; with sinah, 2.14.

B8: Cyp4d2 (protein)
chain: MLGVVGVLLLVAFATLLLWDFLWRRRGNGILPGPRPLPFLGNLLMYRGLDPEQIMDFVKKNQRKYGRLYRVWILHQLAVFSTDPRDIEFVLSSQQHITKNNLYKLLNCWLGDGLLMSTGRKWHGRRKIITPTFHFKILEQFVEIFDQQSAVMVEQLQSRADGKTPINIFPVICLTALDIIAETAMGTKINAQKNPNLPYVQAVNDVTNILIKRFIHAWQRVDWIFRLTQPTEAKRQDKAIKVMHDFTENIIRERRETLVNNSKETTPEEEVNFLGQKRRMALLDVLLQSTIDGAPLSDEDIREEVDTFMFEGHDTTTSAISFCLYEISRHPEVQQRLQQEIRDVLGEDRKSPVTLRDLGELKFMENVIKESLRLHPPVPMIGRWFAEDVEIRGKHIPAGTNFTMGIFVLLRDPEYFESPDEFRPERFDADVPQIHPYAYIPFSAGPRNCIGQKFAMLEMKSTVSKLLRHFELLPLGPEPRHSMNIVLRSANGVHLGLKPRA
Take B8: the MAPPIT interaction score in the test with CG34149 is -1.31.
